Bioassay records: PubChem, National Center for Advancing Translational Sciences (NCATS)
Hits are enriched below; roughly 21% of the tested compounds scored in any of these assays.
Pf growth 48h = inhibits P. falciparum growth in the first generation, 48 h. Potency, µM (series often up to 28.7 µM), for inactives: at the highest dose activity change, negative = inhibition, most hits filed as inhibitors. actives 5.9% (n = 310,000). P. falciparum luciferase growth in erythrocytes, 48 h; further: potency means the concentration at half of the fitted maximal effect; on the % scale 0 is the no-effect control and ±100 the full control effect
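A one-generation exposure of luciferase-tagged malaria parasites in RPMI 1640/Albumax erythrocyte culture, 37 C and 5% CO2. Inhibition is inferred from decreased luminescence after adding detection reagent.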
Shiga toxin inh = Shiga toxin inhibition; inhibition, % at 38.7 µM; actives 9.2% (n = 290,000); Vero cells, Shiga toxin protein synthesis inhibition reporter; AID 2315; in the data active means inhibition mostly above about 28%, no sharp cut-off; inactive means mostly below about 43%; further: 0% is about no effect
NS1 function inh = blocks influenza NS1 protein function. Potency, µM (highest dose often 46.1 µM), without a hit: top-dose activity, positive = more growth. actives 0.4% (n = 270,000). AID 2326; calls by dose curve; further: potency means the concentration at half of the fitted maximal effect; actives are rising curves; nearly all actives have a fitted effect of over 50% in size
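In this qHTS, NS1 from influenza A is expressed in budding yeast, where it slows growth. Cells are switched from glucose to 2% galactose medium (pH 6.0, -URA), treated with compound, and growth recovery is read at OD600.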
CHX counter = counter-screen for Shiga toxin inhibitors: cycloheximide protein synthesis inhibition; cell reporter, cycloheximide protein synthesis inhibition counterscreen; max response, %; actives 12% (n = 300,000); in the data active means max response mostly above about 13%, no sharp cut-off; inactive means mostly below about 14%; further: read at 38.3 µM for the half of the compounds with a filed dose; 0% is about no effect
Sm TGR inh = S. mansoni TGR enzyme inhibition; Q962Y6; purified TGR, DTNB reduction, TNB absorbance 405 nm; Potency, µM (highest dose often 114 µM), inactives show at the top dose activity change, negative = inhibition, usual class: inhibitors; actives 3% (n = 360,000); AID 485364; further: potency means the concentration at half of the fitted maximal effect; on the % scale 0 is the no-effect control and ±100 the full control effect; nearly all actives have a fitted effect of over 60% in size
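Kinetic colorimetric format: TGR-catalysed, NADPH-driven DTNB reduction monitored via TNB absorbance. Enzyme dispensed at 20 nM; compound exposure 15 min at room temperature before reaction start.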
Pf growth 96h = P. falciparum growth inhibition at 96 hours | P. falciparum luciferase reporter growth, 96 h | Potency, µM (top dose mostly 28.7 µM), inactives show top-dose activity change, negative = inhibition, usual class: inhibitors | actives 6.9% (n = 320,000) | AID 504834; further: potency means the concentration at half of the fitted maximal effect; on the % scale 0 is the no-effect control and ±100 the full control effect
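P. falciparum expressing integrated firefly luciferase, in erythrocytes at 2% hematocrit, 0.05% parasitemia, incubated with compounds 96 h at 37 C, 5% CO2. Growth inhibition read as loss of luminescence; two-generation exposure targets delayed-death apicoplast inhibitors.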
* = called active by the depositor. Unless noted, the call rests on the fitted dose curve; in most records, active means well fitted curve in the direction sought with a large enough effect; inconclusive means small, poorly fitted or top-dose-only effect, or another doubt; inactive means no such curve, though single readings can be large; an effect the other way counts as inactive or inconclusive.

Results for COc1cc(OC)cc(C(=O)NCCOC23CC4CC(CC(C4)C2)C3)c1 ?
Pf growth 48h: -54%; Shiga toxin inh: -16; NS1 function inh: -10%; CHX counter: -3; Sm TGR inh: -6%; Pf growth 96h: 1%

What do the screens show for `CCc1ccc(NC(=O)Cn2c(=O)n(Cc3ccco3)c(=O)c3oc4ccccc4c32)cc1`?
Sm TGR inh: 7%

Results for CN(C)S(=O)(=O)c1ccc(Cl)c(NC(=O)CN2CCCCCC2)c1 ?
Pf growth 48h: inconclusive; Shiga toxin inh: -14; CHX counter: 2; Sm TGR inh: -9%; Pf growth 96h: -1%

How did CCOCCCNC(=O)CN(c1cc([N+](=O)[O-])ccc1OC)S(C)(=O)=O do in these assays?
Pf growth 48h: 1%; Shiga toxin inh: -11; NS1 function inh: -3%; CHX counter: -1; Sm TGR inh: 27%; Pf growth 96h: 32%

Results for CC(OC(=O)c1cc(S(=O)(=O)N(C)c2ccccc2)ccc1Cl)C(=O)Nc1ccc2c(c1)OCCO2 (stereo not drawn) ?
Pf growth 48h: -10%; Shiga toxin inh: -3; NS1 function inh: 22%; CHX counter: -4; Sm TGR inh: 5%; Pf growth 96h: 22%

What do the screens show for `COc1ccc(N=Cc2nc(-c3ccccc3)oc2OC(=O)c2ccccc2)cc1`?
Pf growth 48h: 140%; Shiga toxin inh: 67*; NS1 function inh: -16%; CHX counter: 59*; Sm TGR inh: -27%; Pf growth 96h: 243%

Results for COc1cc(OC)cc(C(=O)Nc2cccc3nc(C)ccc23)c1 ?
Pf growth 48h: -16%; Shiga toxin inh: 1; NS1 function inh: -14%; CHX counter: -2; Sm TGR inh: 6%; Pf growth 96h: inconclusive

Results for COCCCNC(=O)c1oc2ccc(S(=O)(=O)N3CCOCC3)cc2c1C ?
Pf growth 48h: -9%; Shiga toxin inh: -9; NS1 function inh: 16%; CHX counter: -1; Sm TGR inh: -1%; Pf growth 96h: 43%

Results for CC(C)(CO)CNC(=O)CCc1nnc(CCCc2ccccc2)o1 ?
Pf growth 48h: 22%; Shiga toxin inh: 36; NS1 function inh: 1%; CHX counter: 22*; Sm TGR inh: 0%; Pf growth 96h: inconclusive

What do the screens show for `CC(=O)NC(CC(=O)NNC(=O)C(C)Oc1ccccc1F)c1ccccc1` (stereo not drawn)?
Pf growth 48h: -1%; Sm TGR inh: 9%; Pf growth 96h: 8%

Results for CCCN1CCC(=O)N(CCSc2ccc(OC)cc2)CC1 ?
Pf growth 48h: 55%; Shiga toxin inh: 11; NS1 function inh: -2%; CHX counter: 9; Sm TGR inh: 0%; Pf growth 96h: 34%

What do the screens show for `CCOc1ccccc1NC(=O)/C=C/c1ccc(S(=O)(=O)N2CCOCC2)cc1`?
Pf growth 48h: 4.7µM*; Sm TGR inh: 4%; Pf growth 96h: 4.7µM*

How did CCCN1CCN(C(=O)Nc2ccc(C(=O)OCC)cc2)CC1 do in these assays?
Shiga toxin inh: 30; NS1 function inh: 2%; CHX counter: 12*; Sm TGR inh: 0%; Pf growth 96h: -29%

Results for COC12NC(=O)N(C)C1(OC)C(=O)N(C)C(=O)N2C (stereo not drawn) ?
Pf growth 48h: -9%; Shiga toxin inh: 10; NS1 function inh: 11%; CHX counter: -3; Sm TGR inh: -4%; Pf growth 96h: 4%

Results for NC(N)=NC(N)=Nc1cccc(Cl)c1 ?
Pf growth 48h: inconclusive; Shiga toxin inh: -6; NS1 function inh: -1%; CHX counter: -4; Sm TGR inh: -8%; Pf growth 96h: 10µM*

Results for CCC(=O)N1CCc2cc(S(=O)(=O)CCC(=O)N3CCc4ccccc4C3)ccc21 ?
Pf growth 48h: -24%; Shiga toxin inh: 12; NS1 function inh: -3%; CHX counter: 5; Sm TGR inh: 1%; Pf growth 96h: 12µM*

What do the screens show for `COc1cc(C(=O)NCC(c2ccc(F)cc2)N2CCOCC2)ccc1OCc1ccccc1Cl` (stereo not drawn)?
Pf growth 48h: 5.2µM*; Sm TGR inh: -1%; Pf growth 96h: 9.3µM*

What do the screens show for `CN(C)S(=O)(=O)N(CC(=O)Nc1ccc(Br)cc1F)c1ccccc1`?
Sm TGR inh: 5%

What do the screens show for `CCCOc1ccc(C(=O)Nc2c(C(=O)c3ccc(C)cc3)oc3ccccc23)cc1`?
Sm TGR inh: 0%

Results for O=S(=O)(O)c1cccc(N=Nc2c(O)ccc3ccccc23)c1 ?
Pf growth 48h: inconclusive; Shiga toxin inh: -6; NS1 function inh: 2%; CHX counter: -2; Sm TGR inh: 20µM*; Pf growth 96h: 10µM*

How did Cc1c(Cl)cccc1N/C(SCC(=O)N1CCCCCC1)=C(/C#N)c1nc2ccccc2s1 do in these assays?
Pf growth 48h: 2.1µM*; Shiga toxin inh: -2; NS1 function inh: 14%; CHX counter: -2; Sm TGR inh: 7%; Pf growth 96h: 1.5µM*

How did CC1C(=O)C(C)C(c2ccc3c(c2)OCO3)NC1c1ccc2c(c1)OCO2 (stereo not drawn) do in these assays?
Pf growth 48h: 10µM*; Shiga toxin inh: -17; NS1 function inh: -44%; CHX counter: -1; Sm TGR inh: 5%; Pf growth 96h: 23%

What do the screens show for `CC(C)(C)c1ccc(/C=C/C(=O)Nc2nncs2)cc1`?
Pf growth 48h: 291%; Shiga toxin inh: 56*; NS1 function inh: -2%; CHX counter: 63*; Sm TGR inh: -5%; Pf growth 96h: 15%

How did Cc1nnsc1Sc1ccccc1 do in these assays?
Pf growth 48h: 19%; Shiga toxin inh: -1; NS1 function inh: -1%; CHX counter: -1; Sm TGR inh: 6%; Pf growth 96h: -7%

Results for Cc1c(C(=O)Nc2ccncc2)oc2ccccc12 ?
Pf growth 48h: -11%; Shiga toxin inh: 52; NS1 function inh: -85%; CHX counter: 35*; Sm TGR inh: 18%

Results for COc1cc2c(cc1OC)C(COc1cccc(C(F)(F)F)c1)NCC2 (stereo not drawn) ?
Pf growth 48h: inconclusive; Shiga toxin inh: -7; NS1 function inh: 9%; CHX counter: 16; Sm TGR inh: -25%; Pf growth 96h: -19%

How did CCCNC(=O)NNC(=O)c1cc(-c2ccc3c(c2)OCO3)nc2ccccc12 do in these assays?
Pf growth 48h: inconclusive; Shiga toxin inh: -19; NS1 function inh: 20%; CHX counter: 14; Sm TGR inh: -20%; Pf growth 96h: -14%

Results for Cc1cc(C)nc(S/C=C/C(=O)c2ccc(F)cc2)n1 ?
Pf growth 48h: inconclusive; Shiga toxin inh: 68*; NS1 function inh: -6%; CHX counter: 37*; Sm TGR inh: 0.71µM*; Pf growth 96h: -19%

What do the screens show for `O=C(N/N=C/c1ccc(OC(=O)c2cccc(Br)c2)cc1)c1cccnc1`?
Pf growth 48h: 19%; Shiga toxin inh: 9; NS1 function inh: -34%; CHX counter: -2; Sm TGR inh: 1%; Pf growth 96h: 2%
